TrxR1 inh: qHTS Assay for Inhibitors of Mammalian Selenoprotein Thioredoxin Reductase 1 (TrxR1): qHTS; AID 588453, 2011; recombinant rTrxR1, NADPH fluorescence consumption, selenite substrate; Thioredoxin reductase 1, cytoplasmic (Rattus norvegicus), O89049; 390,000 tested, 1% active; Potency, µM (highest dose often 114 µM), actives largely listed as inhibitors; note: nearly all actives have a fitted effect of over 65% in size
Target sequence (O89049 whole entry, looked up): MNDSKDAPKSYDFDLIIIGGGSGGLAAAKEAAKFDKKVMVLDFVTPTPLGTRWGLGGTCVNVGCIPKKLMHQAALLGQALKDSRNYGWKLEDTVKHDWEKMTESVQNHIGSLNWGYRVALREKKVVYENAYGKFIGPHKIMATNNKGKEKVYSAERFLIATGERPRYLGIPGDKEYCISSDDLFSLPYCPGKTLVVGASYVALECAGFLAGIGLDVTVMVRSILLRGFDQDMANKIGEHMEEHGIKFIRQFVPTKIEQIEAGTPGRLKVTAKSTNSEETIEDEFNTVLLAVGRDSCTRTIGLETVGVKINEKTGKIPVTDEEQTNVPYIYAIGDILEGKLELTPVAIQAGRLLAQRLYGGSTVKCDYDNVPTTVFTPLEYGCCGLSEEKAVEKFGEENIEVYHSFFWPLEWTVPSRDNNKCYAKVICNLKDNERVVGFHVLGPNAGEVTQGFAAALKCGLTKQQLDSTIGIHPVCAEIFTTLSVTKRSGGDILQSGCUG
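Rat TrxR1 (90 nM in the dispensed reagent) was pre-reduced with 400 uM NADPH for 5 min at room temperature, then incubated with compound for 15 min. After 400 uM selenite was added, NADPH fluorescence (Ex 340/Em 450 nm) was followed for 8 min.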
GLP-1R inv ag: qHTS of GLP-1 Receptor Inverse Agonists (Inhibition Mode); Potency, µM (top dose mostly 38.3 µM), usual class: inhibitors; Glucagon-like peptide 1 receptor (Homo sapiens), P43220; HEK293 GLP-1R CRE-luciferase, luminescence, 24 h; GLP-1R form is constitutively active; AID 624417, 2012; 410,000 tested, 1.6% active; note: nearly all actives have a fitted effect of over 55% in size
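Inverse agonism was detected as reduced cAMP-driven luciferase luminescence after 24 h compound treatment. The cells were HEK293 clones expressing constitutively active human GLP-1R with the reporter. Reporter-only and GPR119 cell lines served as counterscreen controls.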
mIDH1 inhibitor: qHTS for Inhibitors of mutant isocitrate dehydrogenase 1 (IDH1): qHTS; Isocitrate dehydrogenase [NADP] cytoplasmic (Homo sapiens), O75874; IDH1-R132H enzyme, NADPH consumption, diaphorase/resazurin fluorescence; Potency, µM (titrated, usually from 76.6 µM), actives largely listed as inhibitors; 390,000 tested, 0.093% active; note: nearly all actives have a fitted effect of over 65% in size
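IDH1-R132H (0.5 ug/mL dispensed) in pH 7.5 Tris buffer was preincubated 30 min with compound, then given a substrate mix of 0.016 mM NADPH and 2 mM alpha-KG for 80 min at room temperature; remaining NADPH was read by diaphorase/resazurin fluorescence.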
GLP1R ag: qHTS of GLP-1 Receptor Agonists | 380,000 tested, 0.007% active | HEK293 GLP-1R CRE-luciferase, luminescence, 4-6 h; cells express a hypersensitive GLP-1R form | Potency, µM (top dose mostly 45.6 µM), usual class: activators | Glucagon-like peptide 1 receptor (Homo sapiens), P43220
TrxR1 substrate: qHTS Assay for Substrates of Mammalian Selenoprotein Thioredoxin Reductase 1 (TrxR1): qHTS; purified TrxR1 substrate turnover, NADPH consumption readout; Potency, µM (top dose mostly 114 µM); 390,000 tested, 0.01% active; note: nearly all actives have a fitted effect of over 50% in size
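Rat TrxR1, dispensed at 90 nM, was prereduced with 400 uM NADPH (final) for 5 min at ~22 deg C, then incubated with compound 15 min before 400 uM selenite. A first-read NADPH fluorescence drop versus no-compound background flagged substrates.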
GLP1R cytotox: qHTS of GLP-1 Receptor Inverse Agonists: Cytotox Screen. HEK293 cAMP-luciferase reporter cells, luminescence, 24 h. Potency, µM (highest dose often 38.3 µM), hits mostly inhibitors. 410,000 tested, 0.13% active. AID 624418, 2012;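 note: loss of luciferase light is scored as toxicity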
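Here, cytotoxicity is scored as loss of luminescence. The MLSMR collection was tested on cells seeded in medium containing 10% Nu serum, with a 24 hr compound exposure preceded by 12 hours of culture.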
Each line names hits and unclear results; the compound was inactive in the other large screens. Only some compounds are listed: those with a hit (about 2.7% of all), similar ones and a draw of the others. Calls come from the whole dose curve; as a rule, active = well fitted curve in the direction sought with a large enough effect; inconclusive = small, poorly fitted or top-dose-only effect, or another doubt; inactive = no such curve, though single readings can be large; an effect the other way counts as inactive or inconclusive.

COc1cccc(CN2CC(C(=O)NCCc3ccc(C)o3)CCC2=O)c1 (configuration not stated)	TrxR1 inh 20µM
COc1ccc(NC(=O)c2cc(-c3ccco3)nc3ccccc23)cn1	TrxR1 inh 18µM
O=C(CSc1nc2ccccc2nc1Cc1ccccc1)N1CCCc2ccccc21	none (no result: GLP1R ag)
CC(NC(=O)/C(=C/c1ccc(OC(F)F)cc1)c1ccccc1)c1ccccc1 (configuration not stated)	GLP-1R inv ag 4.47µM
Cc1c2cnn(-c3ccccc3)c(=O)c2c(C)n1CCCC(=O)Nc1cccc(F)c1	none (no result: GLP1R ag)
Cc1ccc(Cc2c(-c3cccc(Cl)c3)nc3c(C)cc(Br)cn23)cc1	none (no result: TrxR1 inh, mIDH1 inhibitor, TrxR1 substrate)
Cc1[nH]nc2c1C(Cc1ccccc1)C(C#N)=C(N)O2 (configuration not stated)	TrxR1 inh 25.1µM
CCCC1=Nc2cc(C(=O)NCCCOCC)ccc2Sc2ccccc21	none
CCCC(=O)OCCNc1cc(Sc2nccn2C)c2nonc2c1[N+](=O)[O-]	TrxR1 inh 0.56µM, GLP-1R inv ag inconclusive, GLP1R cytotox inconclusive
CC1=NN(c2ccc(N)cc2)C(=O)C1	TrxR1 inh 28µM
CCOC(=O)c1[nH]c2c(c1Cc1ccccc1)C(=O)CC(c1ccccc1)C2 (configuration not stated)	GLP-1R inv ag 11µM (no result: GLP1R ag)
COc1c(C(CC(C)C)OC(C)=O)ccc2c1C(=O)OCc1cc(C)cc(O)c1O2 (configuration not stated)	GLP-1R inv ag 10µM, mIDH1 inhibitor inconclusive
Cc1cccc(N2C(=O)CC(Sc3nc(C)c4c(n3)CCCC4)C2=O)c1 (configuration not stated)	TrxR1 inh inconclusive, GLP1R cytotox 5.01µM
CCOC(=O)C(C#N)c1ccccn1 (configuration not stated)	none
Nc1ccc(C(=O)OCC(=O)NC2CC2)cc1[N+](=O)[O-]	none
CCOc1ccc(C2c3c(-c4ccc(C)cc4)n[nH]c3C(=O)N2c2ccc(Cl)cc2)cc1 (configuration not stated)	GLP-1R inv ag 10µM, GLP1R cytotox inconclusive
COc1ccc2c(C)cc(SCC(=O)NC3CCCC3)nc2c1	GLP-1R inv ag 11.2µM
CCOc1ccccc1NC(=O)NC1CC2CCCC(C1)N2Cc1nnnn1CCc1ccccc1 (configuration not stated)	GLP-1R inv ag 10µM
COCCNC(=S)N/N=C(\C)c1cccc(OC)c1	GLP-1R inv ag 4µM, GLP1R cytotox inconclusive
CC(/C=N/NC(=O)Cc1cccs1)=C\c1ccco1	TrxR1 inh inconclusive
O=C(c1ccc2nc(-c3ccco3)c(-c3ccco3)nc2c1)N1CCN(c2ncccn2)CC1	TrxR1 inh 13µM
COc1ccc(CN2CCN(C(=O)CC(C)C)CC2)cc1Br	none
CCCn1c(COc2ccccc2OC)nc2ccccc21	GLP-1R inv ag 10µM
COc1cccc(Oc2c(C)oc3c(CN4CCCCC4)c(O)ccc3c2=O)c1	TrxR1 inh 45µM
CCC(CC)C(=O)N1N=C(c2ccc(NS(C)(=O)=O)cc2)CC1c1ccc(C)cc1 (configuration not stated)	TrxR1 inh inconclusive, GLP-1R inv ag 8.9µM
C[N+]1(C)CCN(C[C@@](O)(c2ccccc2)C2CCCCC2)CC1	none (no result: TrxR1 inh, GLP-1R inv ag, mIDH1 inhibitor, TrxR1 substrate, GLP1R cytotox)
O=C(Cn1cccc1C(=O)c1ccccc1)NCCCN1CCOCC1	none
O=C(N/N=C(/CC(=O)c1cccs1)C(F)(F)F)c1ccc(O)cc1	GLP-1R inv ag inconclusive
O=P(O)(O)OC(Cn1cncn1)(Cn1cncn1)c1ccc(F)cc1F	none (no result: TrxR1 inh, GLP-1R inv ag, mIDH1 inhibitor, TrxR1 substrate, GLP1R cytotox)
CCOc1ccccc1Nc1sc(C(=O)c2ccccc2)c(N)c1C(=O)Nc1ccc(F)cc1	none (no result: GLP1R ag)
CCc1cccc(NC(=O)CCN2C(=O)c3ccccc3Sc3ncccc32)c1	TrxR1 inh 17.8µM (no result: GLP1R ag)
CC(C)(C)SCCNC(=O)/C=C/c1ccc(F)cc1	none
O=c1[nH]c2cc3c(cc2cc1CN(Cc1cccnc1)Cc1nnnn1Cc1ccco1)OCCO3	TrxR1 inh 11µM
Cc1ccc(CSCC(=O)Nc2ccccc2C(=O)O)cc1	GLP-1R inv ag inconclusive
Cc1ccc(S(=O)(=O)CCC(=O)c2cccc([N+](=O)[O-])c2)cc1	TrxR1 inh inconclusive, GLP-1R inv ag inconclusive, GLP1R cytotox inconclusive
CCCCNC(=O)c1sc2nc(C)cc(COC)c2c1-n1cccc1	GLP-1R inv ag 8.91µM
COC(=O)c1ccc(C(=O)OC)c(NC(=O)N2c3ccccc3Sc3ccccc32)c1	none
Cc1cccc(CCNC(=O)c2nc(-c3ccc(Cl)cc3)n3c2CCCCC3)c1	GLP-1R inv ag inconclusive (no result: GLP1R ag)
COc1cc(C2c3c(-c4cc(C)ccc4O)n[nH]c3C(=O)N2Cc2cccnc2)cc(OC)c1OC (configuration not stated)	none (no result: GLP1R ag)
Nc1nnc(-c2ccc([N+](=O)[O-])o2)s1	TrxR1 inh inconclusive, GLP1R cytotox inconclusive
Oc1ccc(-c2nc3ccccc3nc2-c2ccccc2)cc1	GLP-1R inv ag 4µM
COc1cc(NC(=O)C2CCN(S(=O)(=O)c3c(C)noc3/C=C/c3ccccc3F)CC2)cc(OC)c1OC	GLP-1R inv ag inconclusive (no result: GLP1R ag)
Cc1ccc(NC(=O)CN2CCC(Cc3ccccc3)CC2)cc1S(=O)(=O)N(C)C	GLP-1R inv ag 8.9µM
Cc1cccc(OCC(=O)Nc2c(C(=O)N3CCN(c4ccccc4F)CC3)oc3ccccc23)c1	none (no result: GLP1R ag)
Cc1ccc(S(=O)(=O)N(C)CCN(C)c2nc(-c3cccs3)nc3ccccc23)cc1	none (no result: GLP-1R inv ag, mIDH1 inhibitor, GLP1R ag, GLP1R cytotox)
COC(=O)C(NNc1ccccc1)(NC(=O)c1ccc(F)cc1)C(F)(F)F (configuration not stated)	GLP-1R inv ag inconclusive
CC(=O)NC1[C@H]([C@H](O)[C@H](O)CO)OC(C(=O)O)=C[C@H]1N=C(N)N (some centres not stated)	none (no result: TrxR1 inh, GLP-1R inv ag, mIDH1 inhibitor, TrxR1 substrate, GLP1R cytotox)
COc1ccc(N2CC(NC(=O)c3ccc(Br)o3)CC2=O)cc1 (configuration not stated)	none (no result: GLP1R ag)
Clc1nc(NCc2ccco2)c2ccccc2n1	TrxR1 inh inconclusive (no result: GLP-1R inv ag, mIDH1 inhibitor, GLP1R ag, GLP1R cytotox)
COc1c(C(O)CC(C)C)ccc2c1C(=O)OCc1cc(C)cc(O)c1O2 (configuration not stated)	GLP-1R inv ag 11.2µM
CCOC(=O)c1ccc(NC(=O)CCc2c(C)nc3cc(-c4ccc(OC)cc4OC)nn3c2C)cc1	none

Assay outcomes as filed in PubChem BioAssay.
